{"source": "PubChem BioAssay (NCATS)", "assay_in_all_cases": "qHTS profiling for inhibitors of Plasmodium falciparum proliferation (AID 504749); further: nearly all actives have a fitted effect of over 60% in size", "details_in_all_cases": "P. falciparum in erythrocytes, SYBR Green DNA, 72 h; series mostly up to 28.7 µM", "key": {"AA1029": {"tested_on": "AA1029", "procedure,_shortened": "(§1)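 SYBR Green fluorescence (ex 485 nm, em 535 nm) reports parasite DNA after 72 h compound exposure of infected red cells at 0.3% parasitemia, 2.5% hematocrit; signal normalized to 0.29 uM artemisinin and vehicle wells.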"}, "AS120": {"tested_on": "AS120", "procedure,_shortened": "as §1"}, "ATS95": {"tested_on": "ATS95", "procedure,_shortened": "as §1"}, "C2A": {"tested_on": "C2A", "procedure,_shortened": "as §1"}, "CP192": {"tested_on": "CP192", "procedure,_shortened": "as §1"}, "CP194": {"tested_on": "CP194", "procedure,_shortened": "as §1"}, "CP201": {"tested_on": "CP201", "procedure,_shortened": "as §1"}, "CP203": {"tested_on": "CP203", "procedure,_shortened": "as §1"}, "CP215": {"tested_on": "CP215", "procedure,_shortened": "as §1"}, "CP238": {"tested_on": "CP238", "procedure,_shortened": "as §1"}, "7G8": {"tested_on": "7G8", "procedure,_shortened": "as §1"}, "ATS189": {"tested_on": "ATS189", "procedure,_shortened": "as §1"}, "CP185": {"tested_on": "CP185", "procedure,_shortened": "as §1"}, "CP191": {"tested_on": "CP191", "procedure,_shortened": "as §1"}, "CP211": {"tested_on": "CP211", "procedure,_shortened": "as §1"}, "CP217": {"tested_on": "CP217", "procedure,_shortened": "as §1"}, "CP237": {"tested_on": "CP237", "procedure,_shortened": "as §1"}, "CP247": {"tested_on": "CP247", "procedure,_shortened": "as §1"}, "CP250": {"tested_on": "CP250", "procedure,_shortened": "as §1"}, "CP252": {"tested_on": "CP252", "procedure,_shortened": "as §1"}}, "note": "Results filed as inconclusive are left out. Entries that show only a call come without a potency. Active and inactive are the calls of the source. The call rests on the fitted dose curve; in most records, active means well fitted inhibition curve with a large enough effect; inconclusive means small, poorly fitted or top-dose-only effect; inactive means flat fitted curve, though single readings scatter. Potency means the concentration at half of the fitted maximal effect."}
{"smiles": "NC(=O)c1cc([N+](=O)[O-])cc([N+](=O)[O-])c1", "values": [{"measurement": "Potency", "setting": "AA1029", "result": "inactive"}, {"measurement": "Potency", "setting": "AS120", "result": "inactive"}, {"measurement": "Potency", "setting": "ATS95", "result": "inactive"}, {"measurement": "Potency", "setting": "C2A", "result": "inactive"}, {"measurement": "Potency", "setting": "CP192", "result": "inactive"}, {"measurement": "Potency", "setting": "CP194", "result": "inactive"}, {"measurement": "Potency", "setting": "CP201", "result": "inactive"}, {"measurement": "Potency", "setting": "CP203", "result": "inactive"}, {"measurement": "Potency", "setting": "CP215", "result": "inactive"}, {"measurement": "Potency", "setting": "CP238", "result": "inactive"}]}
{"smiles": "CN1C(=O)C(O)N=C(c2ccccc2)c2cc(Cl)ccc21", "note": "(centres undefined)", "values": [{"measurement": "Potency", "setting": "7G8", "result": "inactive"}, {"measurement": "Potency", "setting": "AA1029", "result": "inactive"}, {"measurement": "Potency", "setting": "AS120", "result": "inactive"}, {"measurement": "Potency", "setting": "ATS189", "result": "inactive"}, {"measurement": "Potency", "setting": "ATS95", "result": "inactive"}, {"measurement": "Potency", "setting": "C2A", "result": "inactive"}, {"measurement": "Potency", "setting": "CP185", "result": "inactive"}, {"measurement": "Potency", "setting": "CP191", "result": "inactive"}, {"measurement": "Potency", "setting": "CP192", "result": "inactive"}, {"measurement": "Potency", "setting": "CP194", "result": "inactive"}, {"measurement": "Potency", "setting": "CP201", "result": "inactive"}, {"measurement": "Potency", "setting": "CP203", "result": "inactive"}, {"measurement": "Potency", "setting": "CP211", "result": "inactive"}, {"measurement": "Potency", "setting": "CP217", "result": "inactive"}, {"measurement": "Potency", "setting": "CP237", "result": "inactive"}, {"measurement": "Potency", "setting": "CP238", "result": "inactive"}, {"measurement": "Potency", "setting": "CP247", "result": "inactive"}, {"measurement": "Potency", "setting": "CP250", "result": "inactive"}, {"measurement": "Potency", "setting": "CP252", "result": "inactive"}]}
{"smiles": "Clc1ccc(C(c2ccc(Cl)cc2)C(Cl)(Cl)Cl)cc1", "values": [{"measurement": "Potency", "setting": "7G8", "result": "8.91 µM (active)"}, {"measurement": "Potency", "setting": "AA1029", "result": "inactive"}, {"measurement": "Potency", "setting": "AS120", "result": "inactive"}, {"measurement": "Potency", "setting": "ATS95", "result": "inactive"}, {"measurement": "Potency", "setting": "C2A", "result": "inactive"}, {"measurement": "Potency", "setting": "CP185", "result": "inactive"}, {"measurement": "Potency", "setting": "CP192", "result": "inactive"}, {"measurement": "Potency", "setting": "CP201", "result": "inactive"}, {"measurement": "Potency", "setting": "CP211", "result": "inactive"}, {"measurement": "Potency", "setting": "CP217", "result": "inactive"}, {"measurement": "Potency", "setting": "CP238", "result": "inactive"}, {"measurement": "Potency", "setting": "CP247", "result": "inactive"}, {"measurement": "Potency", "setting": "CP250", "result": "inactive"}, {"measurement": "Potency", "setting": "CP252", "result": "inactive"}]}
{"smiles": "O=C1Nc2ccc(Cl)cc2C(c2ccccc2)=NC1O", "note": "(centres undefined)", "values": [{"measurement": "Potency", "setting": "7G8", "result": "inactive"}, {"measurement": "Potency", "setting": "AA1029", "result": "inactive"}, {"measurement": "Potency", "setting": "AS120", "result": "inactive"}, {"measurement": "Potency", "setting": "ATS189", "result": "inactive"}, {"measurement": "Potency", "setting": "ATS95", "result": "inactive"}, {"measurement": "Potency", "setting": "C2A", "result": "inactive"}, {"measurement": "Potency", "setting": "CP185", "result": "inactive"}, {"measurement": "Potency", "setting": "CP191", "result": "inactive"}, {"measurement": "Potency", "setting": "CP192", "result": "inactive"}, {"measurement": "Potency", "setting": "CP194", "result": "inactive"}, {"measurement": "Potency", "setting": "CP201", "result": "inactive"}, {"measurement": "Potency", "setting": "CP203", "result": "inactive"}, {"measurement": "Potency", "setting": "CP211", "result": "inactive"}, {"measurement": "Potency", "setting": "CP217", "result": "inactive"}, {"measurement": "Potency", "setting": "CP237", "result": "inactive"}, {"measurement": "Potency", "setting": "CP238", "result": "inactive"}, {"measurement": "Potency", "setting": "CP247", "result": "inactive"}, {"measurement": "Potency", "setting": "CP250", "result": "inactive"}, {"measurement": "Potency", "setting": "CP252", "result": "inactive"}]}
{"smiles": "Cc1nnc2n1-c1ccc(Cl)cc1C(c1ccccc1)=NC2", "values": [{"measurement": "Potency", "setting": "AA1029", "result": "inactive"}, {"measurement": "Potency", "setting": "AS120", "result": "inactive"}, {"measurement": "Potency", "setting": "C2A", "result": "inactive"}, {"measurement": "Potency", "setting": "CP185", "result": "inactive"}, {"measurement": "Potency", "setting": "CP191", "result": "inactive"}, {"measurement": "Potency", "setting": "CP192", "result": "inactive"}, {"measurement": "Potency", "setting": "CP194", "result": "inactive"}, {"measurement": "Potency", "setting": "CP201", "result": "inactive"}, {"measurement": "Potency", "setting": "CP203", "result": "inactive"}, {"measurement": "Potency", "setting": "CP211", "result": "inactive"}, {"measurement": "Potency", "setting": "CP215", "result": "inactive"}, {"measurement": "Potency", "setting": "CP217", "result": "inactive"}, {"measurement": "Potency", "setting": "CP237", "result": "inactive"}, {"measurement": "Potency", "setting": "CP238", "result": "inactive"}, {"measurement": "Potency", "setting": "CP247", "result": "inactive"}, {"measurement": "Potency", "setting": "CP250", "result": "inactive"}, {"measurement": "Potency", "setting": "CP252", "result": "inactive"}]}
